The values that follow come from PubChem BioAssay AID878 (University of Pittsburgh Molecular Library Screening Center, 2007).

Molecules are shown by their SMILES. Hit rate of the full screen: of about 200,000 compounds, about 65 (0.03%) were called active.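 How the source made its calls: active means activation of at least 50% relative to the plate's high and low controls in the primary single-dose screen; inactive means activation below 50%.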 What follows is part of a selection rich in actives, with near analogues and random picks from the rest.

The assay is described as follows: compounds producing H2O2 with reducing agent – biochemical, NIH compound library profiling, artefact control for MLSCN library redox annotation, primary screen (AID 878).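 Further: compound incubated with DTT at 0.8 mM final as the reducing agent.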 The conditions noted are these: DTT-dependent redox cycling H2O2, phenol red/HRP absorbance; at 10 µM; hits give high values; 100% = 100 µM peroxide control, 0% = buffer.
For `COc1ccc([N+](=O)[O-])cc1NC(=O)c1ccc(N(Cc2ccccc2C)S(C)(=O)=O)cc1`, the activation is 2.05% (inactive).
The same measure for `CCOc1cc(NC(=S)NCCCOC)c(OCC)cc1NC(=O)c1ccco1`: -0.65% (inactive); for `CCN(CC)CCCNC(=O)Cn1cnc2sc(C)c(S(=O)(=O)N3CCN(c4ncccn4)CC3)c2c1=O`: -0.75% (inactive).
The same measure for `COc1ccc(S(=O)(=O)N/N=C\c2ccc(OC)c(COc3ccc(C)cc3[N+](=O)[O-])c2)cc1`: 0.79% (inactive).
Take `CCC(O)C1CCN(Cc2cn(-c3ccc(OC)cc3)nc2-c2cccc(F)c2)CC1` (centres undefined): the activation was -1.12% (inactive).
In the case of `CCOCCCNC(=O)C(NC(=O)c1ccc(=O)[nH]c1)c1ccc(Cl)cc1` (centres undefined), the activation was -3.26% (inactive).
The same measure for `O=C(NNC(=O)C1CCN(c2ncccn2)CC1)c1ccccc1`: 3.9% (inactive); for `CC(Nc1ccccc1)c1cccnc1` (centres undefined): -1.74% (inactive).
The same measure for `O=C(Nc1cccc(S(=O)(=O)N2CCCCC2)c1)c1ccc2c(c1)OCO2`: -0.11% (inactive); for `O=C(C1=C[C@H](C2CC2)C[C@H](OCc2ccc(CO)cc2)O1)N1CCN(Cc2ccccc2)CC1`: 0.58% (inactive).
As to `O=C(Nc1cccc(C(F)(F)F)c1)c1ccc(N2CCNCC2)c([N+](=O)[O-])c1`, the activation was 2.54% (inactive).
To `COC(=O)c1ccccc1NS(=O)(=O)c1ccc2[nH]c(=O)[nH]c2c1` belongs 0.27% (inactive); to `O=S(=O)(c1ccc(F)cc1)N1CCN(C(=S)NCc2ccco2)CC1`, -0.47% (inactive); to `CCn1c(=O)c(=O)n(CC)c2cc(S(=O)(=O)N3CCc4ccccc43)ccc21`, -1.27% (inactive).
The same measure for `Cc1cc(NC(=O)CN2C(=O)NC(CCc3ccccc3)C2=O)no1` (centres undefined): -0.88% (inactive); for `O=C(NCCCn1ccnc1)C(=O)c1cn(CC(=O)N2CCCCCC2)c2ccccc12`: -0.37% (inactive); for `Cc1ccc(C)c(OCC(=O)N2CCN(C(=O)c3ccco3)CC2)c1`: -0.33% (inactive).
The same measure for `COc1cc(CC(=O)N/N=C/c2ccccc2)c([N+](=O)[O-])cc1OC`: -0.77% (inactive).
For `O=C(Nc1ccccc1)c1cc2ccccc2[nH]1`, the activation is -0.39% (inactive).
As to `N#Cc1c(NC(=O)c2ccc(N3CCOCC3)c([N+](=O)[O-])c2)sc2c1CCCC2`, the activation is 0.09% (inactive).
To `COc1ccc(/C=C(\C#N)C(=O)ONC2=NCCCCC2)cc1` belongs -1.95% (inactive); to `CCOC(=O)Cc1ncccc1C(=O)Nc1ccc(OC)cc1`, -0.93% (inactive); to `COC(=O)/C(C#N)=C/c1occc1C`, -0.05% (inactive).
To `COn1c(-c2ccc(Cl)cc2Cl)nc2ncccc21` belongs 0.53% (inactive).
To `CCOC(=O)NC(=O)C(=CNc1cccc(OC)c1)C(=O)NC(=O)OCC` belongs -0.29% (inactive); to `O=C(c1cccs1)n1nc(NCc2ccccc2)nc1NCc1ccccc1`, -0.21% (inactive); to `CCc1cccc(C)c1NC(=O)COC(=O)Cc1ccsc1`, -0.34% (inactive).
With `CC(CC(=O)O)CC(=O)NNC(=O)c1cccc(Br)c1` (centres undefined), the activation is 0.78% (inactive).
To `O=C(N/N=C/c1ccco1)c1ccc(C(=O)N/N=C/c2ccco2)o1` belongs -0.77% (inactive).
The same measure for `O=C(CSc1nc2ccccc2[nH]1)Nc1nc(-c2ccccc2)c(-c2ccccc2)o1`: 0.41% (inactive).
`COc1ccc(Cl)cc1-n1c(C)cc(C(=O)OCC(=O)N2CC(=O)Nc3ccccc32)c1C`: the activation is 0.04% (inactive).
Consider `O=C(CSc1ncn[nH]1)NCc1ccc2c(c1)OCO2`, for which the activation was -2.24% (inactive).
Consider `CCc1nnc(NC(=O)C2CC(=O)N(c3ccc4c(c3)OCCO4)C2)s1` (centres undefined), for which the activation was 0.21% (inactive).
To `Oc1ccc(/C=N/Nc2ccc(C(F)(F)F)cn2)cc1O` belongs -2.05% (inactive); to `O=C1c2cccc3c([N+](=O)[O-])ccc(c23)C(=O)N1CC1CCCO1` (centres undefined), -0.67% (inactive).
The same measure for `COc1ccc(C2=NN(c3ccccc3)C(c3cccs3)C2)cc1` (centres undefined): 0.96% (inactive); for `Cc1ccc(-n2c(SCC(=O)N/N=C/C=C/c3ccccc3[N+](=O)[O-])nc3ccccc3c2=O)cc1`: 0.36% (inactive).
To `CCOC(=O)c1c(C)[nH]c2c1-c1ccccc1C(=O)C2=O` belongs 89.8% (active); to `CCOC(=O)C1=C(CN2CCCCCC2)NC(=O)NC1c1cccc([N+](=O)[O-])c1` (centres undefined), -10.2% (inactive).
For `O=C(C1CC1)N1N=C2CCCCC2C1(O)C(F)(F)F` (centres undefined), the activation is -0.33% (inactive).
The same measure for `CCN(CC)c1ccc([N+](=O)[O-])cc1C(=O)O`: 0.13% (inactive).
Regarding `CC(C)(C)C(=O)N(Cc1ccccc1)c1ccccn1`, the activation is -0.82% (inactive).
The same measure for `CC1Cc2ccccc2N1S(=O)(=O)c1c(N)n(C)c(=O)n(C)c1=O` (centres undefined): -1.16% (inactive).
To `Cc1ccccc1-n1nnnc1SCCCC(=O)c1ccc(F)cc1` belongs 0.87% (inactive); to `CCN1C(=O)/C(=c2\s/c(=C3\Sc4ccccc4N3C)c(=O)n2C)N(C)C1=S`, -0.11% (inactive); to `O=c1c2ccccc2c(-c2ccccc2)nn1-c1ccccn1`, -0.18% (inactive).
The same measure for `CCc1c(O)cc2n(c1=O)-c1ccccc1C2(C)C`: 0.55% (inactive); for `COc1ccc(N2CCN(C(=O)COc3ccc4c(C)cc(=O)oc4c3)CC2)cc1`: -0.38% (inactive); for `COC(=O)NNC1=CC(=O)CC(C)(C)C1`: 0.51% (inactive).
As to `O=C(/C=C/c1cccc([N+](=O)[O-])c1)NCCSCc1ccco1`, the activation was -0.1% (inactive).
To `FC(F)(F)c1cccc(Cc2noc(CN3CCC(N4CCCCC4)CC3)n2)c1` belongs 0.44% (inactive).
The same measure for `COc1ccc(CCNC(=O)/C(C#N)=C2\N=C(NC(=O)c3cccs3)c3ccccc32)cc1`: 0.35% (inactive); for `Cc1nn(CC(=O)NCc2ccccn2)c(C)c1[N+](=O)[O-]`: 0.55% (inactive).
To `Cc1cc(CNCc2c(C(=O)N(C)Cc3ccccc3)nc3ccccn23)nn1C` belongs -1.78% (inactive); to `CCOC(=O)C1(Cc2ccccc2C(F)(F)F)CCN(C(=O)c2cc(C)n(C)n2)CC1`, -0.12% (inactive); to `CCOC(=O)C1=C(c2ccc(OC)cc2)C(=O)c2ccccc2C1=O`, 0.28% (inactive).
Consider `O=C(/C=C/Sc1ncn[nH]1)c1ccc(Cl)cc1`, for which the activation is 1.23% (inactive).
With `CCCOc1ccc(NC(=O)CC2C(=O)N(C)C(=S)N2Cc2ccc3c(c2)OCO3)cc1` (centres undefined), the activation was -0.41% (inactive).
In the case of `Cc1noc(C)c1COc1ccc2ccc(=O)oc2c1`, the activation is -0.19% (inactive).
The same measure for `O=C(CN(C(=O)c1csnn1)c1cccc(F)c1)NCc1ccc(F)cc1`: 0.3% (inactive); for `C=C(C)CNC(=S)N/N=C/c1ccccc1OCC(=O)O`: -0.31% (inactive).
To `COc1ccc(NC(=O)c2ccccc2[N+](=O)[O-])cc1OC` belongs 0.48% (inactive).
The same measure for `O=C(Nc1ccc(Br)cn1)c1ccc([N+](=O)[O-])o1`: -1.5% (inactive); for `Cc1cc(C)c(C#N)c(N2CCC(C(N)=O)CC2)n1`: -1.8% (inactive); for `O=C(NN1C(=O)C2C3C=CC(C3)C2C1=O)c1ccco1` (centres undefined): -0.88% (inactive).
As to `COc1ccccc1CC(NC(C)=O)C(=O)NC1CCN(C(=O)Nc2ccccc2Cl)CC1` (centres undefined), the activation was -0.13% (inactive).
To `CCn1c(SCC(=O)N(C)C2CCS(=O)(=O)C2)nnc1-c1cccs1` (centres undefined) belongs -1.15% (inactive); to `COC(=O)c1nc(NC(=O)c2ccc(C(C)(C)C)cc2)n[nH]1`, -0.33% (inactive).
The same measure for `O=C(C1CCN(S(=O)(=O)c2ccc(Br)s2)CC1)N1CCN(C2CCCCC2)CC1`: 0.46% (inactive); for `CSCCNCc1cn(-c2ccc(F)cc2F)nc1-c1ccccc1C`: 0.48% (inactive).
Regarding `COC(=O)Cc1ccc(OCC(=O)Nc2ccc(OC(F)(F)F)cc2)cc1`, the activation was 0.09% (inactive).
To `O=C1/C(=C\c2ccccc2Cl)SC(=S)N1CCC(=O)N1CCCc2ccccc21` belongs -0.64% (inactive); to `CC(C)Oc1ccc(/C=C(\NC(=O)/C=C/c2ccco2)C(=O)NCCc2nc3ccccc3[nH]2)cc1`, 0.27% (inactive).
To `O=C(NN1C(=O)C2C3C=CC(O3)C2C1=O)c1ccccc1` (centres undefined) belongs -0.16% (inactive); to `COc1cc2c3c(c1)/C(=C1/SC(=S)NC1=O)C(=O)N3C(C)(C)C=C2C`, -0.69% (inactive); to `CN(C)c1ccc(/C=N/NC(=O)c2ccc(Cn3cc(Br)cn3)o2)cc1`, -0.04% (inactive).
Regarding `COCC(C)NC(=O)CSc1nc2nn(-c3ccccc3)c(=O)c-2c2n1CCCCC2` (centres undefined), the activation is -1.27% (inactive).
The same measure for `CN(C)C(=O)c1ccc2c(c1)C1C3CCC(C3)C1C(c1ccccc1)N2` (centres undefined): -0.17% (inactive); for `N=c1n(CCc2ccccc2)c2ccccc2n1Cc1ccccc1F`: -0.46% (inactive); for `COc1ccc(C2NC(=S)NC3=C2CCc2ccccc23)cc1OC` (centres undefined): 0.96% (inactive).
On to `CCCn1c(N)c(C(=O)CSc2nc3ccccc3c(=O)n2-c2ccc(OC)cc2)c(=O)[nH]c1=O`, for which the activation was 0.00314% (inactive).
To `CC(C)c1nccn1S(=O)(=O)c1cc([N+](=O)[O-])ccc1Cl` belongs 1.71% (inactive); to `O=c1cc(-c2ccccc2)[nH]c2cc(F)ccc12`, -0.1% (inactive); to `COc1ccccc1N1CCN(CC(=O)NCCc2ccc(S(N)(=O)=O)cc2)CC1`, 0.00253% (inactive).
As for `COc1ccc(OC)c(-c2csc(NC(=O)C3=NNC(=O)CC3)n2)c1`, the activation was -1.87% (inactive).
To `COc1ccc(OCC(=O)Nc2cc(C)c(Cl)cc2OC)c([N+](=O)[O-])c1` belongs 0.12% (inactive).
To `CC1CCN(S(=O)(=O)c2ccc3ncn(CC(=O)N(C)C4CCCCC4)c(=O)c3c2)CC1` belongs -2.09% (inactive).
The same measure for `CCc1nc2ccccc2c(C(=O)OC2CCCCC2=O)c1C` (centres undefined): 0.11% (inactive); for `CCOC(=O)C1(Cc2cccc(OC)c2)CCN(C(C)COC)CC1` (centres undefined): -0.66% (inactive); for `O=C(CSc1nnc(-c2ccncc2)o1)NCc1ccc(Cl)cc1`: -0.01% (inactive).
Consider `CC(C)(C)CN1CCNC(=O)C1CC(=O)NC1Cc2ccccc2C1` (centres undefined), for which the activation is -0.72% (inactive).
To `Cc1cccc(NC(=S)N(CCN(C)C)C(C)c2ccco2)c1` (centres undefined) belongs 0.05% (inactive).
The same measure for `CC(C)(C)[C@H]1C=C(C(=O)NCc2ccccc2)O[C@@H](OCc2ccc(CO)cc2)C1`: -1.79% (inactive); for `CCC(C)(C)NC(=O)c1cc([N+](=O)[O-])ccc1N1CCCCC1`: -0.54% (inactive); for `CCCn1nc(Oc2nc(NC(C)C)nc(N(C)C)n2)ccc1=O`: 0.03% (inactive).
The same measure for `Nc1c(-c2ccc(F)cc2)cnc2ncnn12`: 1.8% (inactive).
Take `O=C(CN1CCN(C/C=C/c2ccccc2)CC1)Nc1ccc(F)cc1F`: the activation is -0.37% (inactive).
As to `O=C(CP(=O)(c1ccccc1)c1ccccc1)N1CCOCC1`, the activation was 0.42% (inactive).
The same measure for `CC(=O)C1=C(C)NC2=C(C(=O)CC(C)(C)C2)C1C` (centres undefined): -0.01% (inactive).
The same measure for `CN1C(=O)/C(=C/c2ccco2)SC1=Nc1cccc(C(=O)O)c1`: -0.55% (inactive); for `Cc1cccc(-n2c(Cc3cc(=O)[nH]c(=O)[nH]3)nnc2SCC(=O)Nc2cccc(C(F)(F)F)c2)c1`: 0.37% (inactive).
To `Cc1ccc(OCC(=O)NNC(=S)NCc2ccccc2)cc1` belongs 0.08% (inactive); to `CN(C)Cc1ccc(F)cc1Sc1cc(Cl)ccc1Cl`, -0.14% (inactive).
For `CCOc1cc(CNn2c(C)nnc2SCC(=O)NC(C)(C)C)ccc1OCC(=O)NC(C)(C)C`, the activation was -0.27% (inactive).
The same measure for `CC1=NNC(=O)C1CCC(=O)N/N=C\c1ccc(Cl)c(Cl)c1` (centres undefined): -0.00164% (inactive); for `Cc1ccc2nc(-c3ccccn3)cc(C(=O)Nc3ccc4c(c3)OCO4)c2c1`: 4.14% (inactive); for `Cc1ccccc1-n1nc(SCC(=O)O)sc1=S`: -0.13% (inactive).
The same measure for `CC(=O)Nc1ccccc1C(=O)C(=O)Nc1ccc(F)cc1`: -3.37% (inactive); for `CN(C)/C=C/C(=O)c1cnc2sccn2c1=O`: 0.12% (inactive).
